# Hedgehog inh – Hedgehog pathway signaling inhibitors, primary screen, luminescence, Shh-LIGHT2 cells, Gli-luciferase. 22,000 tested, 2.1% active. Shh-LIGHT2 Gli-luciferase reporter, 30 h. inhibition, % (concentration not given with the values);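 active means mean inhibition across valid replicates above about 65%, limit read from the data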;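 further: pathway switched on by Shh-conditioned medium diluted 1 in 25 in low serum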
# NOMO-1 viab – NOMO-1 AML cell viability reduction, primary screen, STK33 inhibitor project, CellTiter-Glo luminescence. NOMO-1 AML viability, 72 h. inhibition, % (concentration not given with the values). 37,000 tested, 7.5% active. AID 2330, 2010; in the data active means inhibition above about 80%
# YB-1 expr inh – inhibitors of YB-1 gene expression, primary screen, cell-based, fluorescence; U2OS, qRT-PCR YB-1 vs CDIP delta delta Cp, 16 h; stronger effect = higher value; zero = DMSO, each unit about twofold; delta delta Cp (YB-1 minus CDIP) (concentration not given with the values); 30,000 tested, 0.37% active; AID 434959, 2010;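 active means delta delta Cp rounded down to an integer at or above 3, about 3 SD of DMSO wells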;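 further: higher means less YB-1 transcript or more CDIP transcript relative to DMSO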
# PD-1 reverse act – activators reversing PD-1 mediated T-cell inhibition, primary screen, luminescence, primary human CD4 T cells, PD-L1 beads; CellTiter-Glo 96 h; activation, % (concentration not given with the values); 29,000 tested, under 10 active; call rule not given here;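 further: 0% = median vehicle wells and 100% = positive control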
# MITF inhib – inhibitors of MITF, primary screen, MITF inhibitor project, cell-based, luminescence; inhibition, % (test concentration not listed); AID 2240, 2010; 37,000 tested, 0.28% active; TRPM1 promoter luciferase, 24 h; in the data active means inhibition above about 85%;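 further: human melanocyte line stably carrying TRPM1 promoter luciferase reporter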
# * hit, by the source's call; ? = inconclusive; / = not tested or not shown. This is a sample that favours compounds with a hit; in the whole collection about 7.4% have one here.
SMILES,Hedgehog inh,NOMO-1 viab,YB-1 expr inh,PD-1 reverse act,MITF inhib
CCN(CC)CC(O)Cn1c(C)c(-c2ccccc2)c2cc([N+](=O)[O-])ccc21 (configuration not stated),/,94*,/,/,-49
COc1ccc(NC(=O)Nc2cccc3c2O[C@H](CN(C)Cc2ccccc2)[C@H](C)CN([C@@H](C)CO)C3=O)cc1,-37,33,-0.079,2,-17
O=c1cc(O)c2sc3nc(-c4cccnc4)c4c(c3c2[nH]1)CCCC4,0,106*,-0.39,0,-1
C[C@@H]1CN([C@H](C)CO)C(=O)Cc2cc(NS(=O)(=O)c3ccc(F)cc3)ccc2O[C@@H]1CN(C)Cc1ccc(Cl)c(Cl)c1,/,106*,0.056,0,-19
CCC(C)CC(C)/C=C\C1OC2=C(C(=O)OC2(C)O)C(O)C1O (configuration not stated),?,108*,0.94,-8,?
CC(C)(C)Nc1cccccc1=NCc1ccccc1,/,92*,0.36,-3,9
S=c1[nH]nc(CSCc2cccc3ccccc23)n1C1CCCCC1,69*,24,-0.046,0,18
COc1ccc(CN2C(=O)C(O)(CC(=O)c3ccc(Cl)cc3)c3ccccc32)cc1OC (configuration not stated),/,112*,/,1,3
Cc1noc(C)c1NC(=O)N(C)C[C@@H]1Oc2ccc(NS(=O)(=O)c3cccs3)cc2CC(=O)N([C@@H](C)CO)C[C@@H]1C,-9,-4,15*,/,-13
Clc1ccc(-c2nnc(SCC3CC3)o2)cc1,-116,15,-0.25,0,36
C[C@@H]1CN([C@H](C)CO)C(=O)Cc2cc(NC(=O)Nc3ccc4c(c3)OCO4)ccc2O[C@H]1CN(C)S(=O)(=O)c1ccccc1,-8,-5,0.17,1,-6
O=C(O)c1c(O)cc(OC2OC(CO)C(O)C(O)C2O)cc1/C=C/c1ccccc1 (configuration not stated),-24,-6,-0.5,2,0
Cc1nn(Cc2cccc(C(=O)Nc3ccccc3F)c2)c(C)c1Cl,/,-2,/,2,-45
COc1ccc(CN(C)C[C@H]2Oc3c(NC(=O)C4CCCCC4)cccc3C(=O)N([C@H](C)CO)C[C@H]2C)cc1,-4,20,-0.11,0,-4
C[C@H](CO)N1C[C@H](C)[C@H](CN(C)Cc2ccc(Cl)c(Cl)c2)Oc2ccc(NS(=O)(=O)c3ccccc3)cc2CC1=O,17,68,0.04,-1,20
COc1ccc(CN(C)C[C@@H]2Oc3ccc(NC(=O)Nc4ccc(C(F)(F)F)cc4)cc3C(=O)N([C@@H](C)CO)C[C@H]2C)cc1,28,117*,0.39,/,-13
C=CCN1C(=O)/C(=C/c2cc(C)n(CCOC)c2C)C(=O)NC1=S,3,10,-0.023,2,22
COc1cc(OC)cc(-c2nc(N)c3c(C)c(-c4ccc(OC)c(OC)c4)sc3n2)c1,24,115*,-0.91,-7,23
CN(c1cccc(NC(=O)Cc2ccccc2[N+](=O)[O-])c1)S(C)(=O)=O,/,18,/,/,-17
Cc1nn(Cc2cccc(C(=O)NC(=O)Nc3ccc(Cl)cc3)c2)c(C)c1Br,14,107*,-0.42,3,1
Cc1ccc(CN(CC(N)=O)S(=O)(=O)c2ccc(Cl)cc2)cc1,/,16,/,0,-10
O=c1[nH]c2ccccc2c(=O)n1CCNCc1ccccc1,1,-6,0.22,1,-16
C[C@@H]1CC[C@H](O)/C=C/C(=O)O[C@H](C)CC[C@H](O)/C=C/C(=O)O1,-3,108*,0.27,-1,12
C[C@H]1CN([C@@H](C)CO)C(=O)c2cc(NC(=O)c3ccncc3)ccc2O[C@@H]1CN(C)Cc1ccc(C(=O)Nc2ccccc2N)cc1,/,-3,-0.29,0,-8
Cc1ccc(C(=O)CSc2nnc(-c3ccco3)o2)o1,/,22,/,0,-53
SMILES,Hedgehog inh,NOMO-1 viab,YB-1 expr inh,PD-1 reverse act,MITF inhib
COc1cccc(C(=O)COc2ccc(NC(=O)c3ccccc3Cl)cc2)c1,/,-1,/,/,-18
Cc1ccc(CN(CC(=O)O)S(=O)(=O)c2c(C)cc(C)cc2C)cc1,/,26,/,3,-45
CC(C(=O)Nc1ccc(F)c(F)c1)N(c1ccc(Cl)cc1)S(C)(=O)=O (configuration not stated),/,51,/,/,32
CC1=CC(=O)OC(c2ccccc2)C1 (configuration not stated),36,2,-0.015,1,6
C[C@@H]1CN([C@H](C)CO)C(=O)Cc2cc(NC(=O)Nc3ccc(C(F)(F)F)cc3)ccc2O[C@@H]1CN(C)S(C)(=O)=O,-9,86*,-0.24,-2,-25
C[C@H]1CN([C@@H](C)CO)C(=O)c2cccc(NC(=O)c3nc4ccccc4s3)c2O[C@@H]1CN(C)Cc1ccc(Cl)c(Cl)c1,53,86*,-0.15,-6,36
Cc1ccc(CC(=S)N2CCOCC2)cn1,/,34,-0.27,0,8
C[C@H](CO)N1C[C@H](C)[C@H](CN(C)C(=O)Nc2ccc3c(c2)OCO3)Oc2c(NC(=O)Nc3ccc(C(F)(F)F)cc3)cccc2C1=O,-67,115*,-0.59,-3,40
CCN1C(=O)c2cccc3c(S(=O)(=O)N4CCCC4C(=O)O)ccc1c23 (configuration not stated),/,-8,/,1,-24
C[C@H]1CN([C@@H](C)CO)C(=O)Cc2cc(NC(=O)Nc3ccc(C(F)(F)F)cc3)ccc2O[C@H]1CN(C)S(=O)(=O)c1ccc(F)cc1,-1,115*,-0.16,-3,46
FC(F)(F)c1nc2ccc(Cl)cc2[nH]1,49,121*,-0.03,-2,67
CCOc1ccc(NC(=O)CSc2nc3sc(C)c(C)c3c(=O)n2-c2ccc(C)cc2)cc1,/,37,/,1,-3

# Bioassay records: PubChem BioAssay, Broad Institute
